ALOX12 inh – inhibitors of human 12S-lipoxygenase ALOX12; purified 12hLO, xylenol orange hydroperoxide absorbance; 580,000 tested, 1.1% active; Potency, µM (titrated, usually from 108 µM), usual class: inhibitors; P18054; AID 1671190
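Hydroperoxide product was detected by ferrous iron/xylenol orange as the 573 to 405 nm absorbance ratio. Arachidonic acid at 40 uM (final) was turned over for 30 min at room temperature by 150 nM human 12hLO, pH 7.0 Hepes buffer, after 15 min compound preincubation.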
HP1b binding inh – inhibitors of HP1-beta chromodomain binding to methylated histone tails | Potency, µM (highest dose often 114 µM), hits mostly inhibitors | 390,000 tested, 0.56% active | P83916 | AlphaScreen HP1-beta / biotin-H3K9me3 peptide binding | AID 540317; further: nearly all actives have a fitted effect of over 70% in size
Target sequence (P83916 whole entry, looked up): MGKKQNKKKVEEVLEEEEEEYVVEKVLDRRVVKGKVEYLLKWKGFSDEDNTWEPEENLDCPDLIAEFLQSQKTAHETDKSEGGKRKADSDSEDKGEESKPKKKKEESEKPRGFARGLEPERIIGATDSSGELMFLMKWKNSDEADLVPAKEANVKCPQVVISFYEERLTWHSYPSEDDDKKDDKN
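HP1-beta protein (50 nM final) preincubated 30 min at room temperature with biotinylated H3(1-18)K9me3 peptide (50 nM) in PBS pH 7.4, 0.01% Tween-20, then compound added for 30 min. AlphaScreen streptavidin donor/nickel chelate acceptor beads (10 ug/mL final), 30 min dark, luminescence read.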
G9a inh – G9a (human) methyltransferase inhibition; Q96KQ7; G9a H3K9 monomethylation, AlphaScreen, 2 h; Potency, µM (series often up to 102 µM), usual class: inhibitors; 350,000 tested, 8.8% active; further: nearly all actives have a fitted effect of over 75% in size
Target sequence (Q96KQ7 913-1193 limits assumed): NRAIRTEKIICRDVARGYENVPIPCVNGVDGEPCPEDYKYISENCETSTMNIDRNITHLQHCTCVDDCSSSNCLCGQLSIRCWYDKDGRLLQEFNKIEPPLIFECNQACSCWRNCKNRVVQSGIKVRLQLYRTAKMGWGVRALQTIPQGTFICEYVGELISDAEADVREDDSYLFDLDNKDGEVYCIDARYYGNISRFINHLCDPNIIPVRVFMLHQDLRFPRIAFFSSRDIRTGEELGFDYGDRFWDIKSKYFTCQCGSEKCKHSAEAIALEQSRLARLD
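Compounds were preincubated with 20 nM G9a for 15 min, after which biotinylated H3K9 peptide (500 nM) and SAM (20 uM) started a 2 h room-temperature reaction. Monomethylated product was quantified by antibody-based AlphaScreen chemiluminescence.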
JMJD2A Tudor – blocks the human JMJD2A Tudor domain; O75164; AlphaScreen JMJD2A-Tudor / H3K4me3 peptide binding; Potency, µM (top dose mostly 114 µM), usual class: inhibitors; 390,000 tested, 4.4% active; AID 504339; further: nearly all actives have a fitted effect of over 50% in size
PLK1 PBD block – PLK1 (human) polo-box domain binding inhibition; Plk1 PBD binding of FITC phosphopeptide, fluorescence polarization; Potency, µM, usual class: inhibitors; 360,000 tested, 2.8% active; AID 720504; further: series mostly up to about 57 µM; nearly all actives have a fitted effect of over 65% in size
BAZ2B block – inhibitors of human BAZ2B bromodomain; Q9UIF8; AlphaScreen BAZ2B-H3K14Ac peptide displacement; Potency, µM (series often up to 114 µM), most hits filed as inhibitors; 360,000 tested, 4.4% active; AID 504333; further: nearly all actives have a fitted effect of over 60% in size
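In this displacement format the biotinylated H3(5-23) peptide acetylated at Lys14 serves as ligand at 50 nM, with BAZ2B at 50 nM in PBS pH 7.4 containing 0.01% Tween-20. Donor and acceptor beads are 10 ug/mL final.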
Numbers stand for hits; [ ] = another dose, or the depositor's remark. Sampled rows, rich in hits. Any-hit rate of the full collection: about 9%. The call rests on the fitted dose curve; in most records, active means well fitted curve in the direction sought with a large enough effect; inconclusive means small, poorly fitted or top-dose-only effect, or another doubt; inactive means no such curve, though single readings can be large; an effect the other way counts as inactive or inconclusive.

For CCC(C(=O)Nc1cc(Cl)c(OC)cc1OC)n1nc(-c2cc(C)ccc2C)ccc1=O (stereo not drawn) the results were ALOX12 inh inactive.
Screening CC(=O)Nc1ccc(N=Cc2ccc(N(C)C)cc2)cc1 returned ALOX12 inh inactive.
Screening O=[N+]([O-])c1cc([N+](=O)[O-])c2cc3ccccc3nc2c1 returned ALOX12 inh inactive, HP1b binding inh inactive, G9a inh inconclusive, JMJD2A Tudor inactive, PLK1 PBD block 0.42µM and BAZ2B block inconclusive.
COc1ccc(CNC(=O)c2ccc(C(C)(C)C)cc2)cc1 was read as ALOX12 inh inactive, HP1b binding inh inactive, JMJD2A Tudor inactive, PLK1 PBD block inactive and BAZ2B block inactive.
COc1ccc(-c2nn(-c3ccccc3)cc2C(=O)NCC(c2cccs2)N2CCOCC2)cc1 (stereo not drawn) was read as ALOX12 inh inactive, HP1b binding inh inactive, G9a inh inconclusive, JMJD2A Tudor inactive, PLK1 PBD block inactive and BAZ2B block inactive.
`O=C(CCCN1C(=O)/C(=C\c2cccs2)SC1=S)Nc1ccc(C(=O)O)cc1` gave ALOX12 inh inactive, HP1b binding inh inactive, G9a inh inactive, JMJD2A Tudor inactive, PLK1 PBD block inactive and BAZ2B block inconclusive.
COC(=O)c1sc2ccccc2c1C(=O)OC was read as ALOX12 inh inactive, HP1b binding inh inactive, G9a inh inconclusive, JMJD2A Tudor inactive, PLK1 PBD block inactive and BAZ2B block inactive.
Screening CCCCCC(=O)N1C[C@H](O)[C@@H](n2cc(-c3ccc(F)cc3)nn2)C[C@@H]1c1ccccc1 returned ALOX12 inh inactive and PLK1 PBD block inactive.
For C/C=C/c1ccc(OCC(=O)O)c(OC)c1 the results were ALOX12 inh inactive, HP1b binding inh inactive, G9a inh inactive, JMJD2A Tudor inactive, PLK1 PBD block inactive and BAZ2B block inactive.
O=C(Nc1nnc(SCCN2CCOCC2)s1)C1CC(=O)N(c2ccc(F)cc2)C1 (stereo not drawn) was read as ALOX12 inh inconclusive, HP1b binding inh inactive, G9a inh 45µM, JMJD2A Tudor inactive, PLK1 PBD block inactive and BAZ2B block inactive.
For COc1ccc(CNC(=O)c2cnc(C)cn2)cc1 the results were ALOX12 inh inactive, HP1b binding inh inactive, G9a inh inactive, JMJD2A Tudor inactive, PLK1 PBD block inactive and BAZ2B block 50µM.
For Cc1nnc(N/N=C/c2ccccc2F)n1N the results were ALOX12 inh inactive, HP1b binding inh inactive, G9a inh inactive, JMJD2A Tudor inactive, PLK1 PBD block inactive and BAZ2B block inactive.
For N/C(=N\OS(=O)(=O)c1ccc(Br)cc1)c1ccncc1 the results were ALOX12 inh inconclusive, HP1b binding inh inactive, G9a inh 40µM, JMJD2A Tudor inactive, PLK1 PBD block inactive and BAZ2B block inactive.
Screening Cc1cccc(N2C(=O)c3cccc4cccc(c34)C2=O)c1 returned ALOX12 inh inactive, HP1b binding inh inactive, G9a inh inactive[0.501 µM], JMJD2A Tudor inactive, PLK1 PBD block inactive and BAZ2B block inactive.
Cc1oc(-c2ccccc2F)nc1CS(=O)(=O)CC(=O)N1CCN(Cc2ccccc2)CC1 was read as ALOX12 inh inactive, HP1b binding inh inactive, G9a inh 50µM, JMJD2A Tudor inactive, PLK1 PBD block inactive and BAZ2B block inactive.
For CN(C)C(=O)Cc1cccc(F)c1 the results were ALOX12 inh inactive.
Screening O=C(COC(=O)c1ccccc1Nc1cccc(C(F)(F)F)c1)NCc1ccco1 returned ALOX12 inh inactive, HP1b binding inh inconclusive, G9a inh 28.2µM, JMJD2A Tudor 56.2µM, PLK1 PBD block inactive and BAZ2B block 44.7µM.
For CCOC(=O)c1c(NC(=O)CSc2nnc(-c3ccco3)o2)sc(C)c1C the results were ALOX12 inh inactive, HP1b binding inh inactive, G9a inh inactive, JMJD2A Tudor inactive, PLK1 PBD block inactive and BAZ2B block inactive.
For COC(=O)c1c(NC(=O)COC(=O)c2ccccn2)sc(C)c1C the results were ALOX12 inh inactive, HP1b binding inh inactive, G9a inh inactive, JMJD2A Tudor inactive, PLK1 PBD block inactive and BAZ2B block inactive.
CCOC(=O)c1c(NC(=O)CSc2nnnn2-c2ccccc2)sc2c1CC(C)(C)NC2(C)C was read as HP1b binding inh inactive, JMJD2A Tudor inconclusive, PLK1 PBD block inactive and BAZ2B block 71µM.
Screening Cc1cc(C(=O)CSc2nnc(N)s2)c(C)n1Cc1ccco1 returned ALOX12 inh inactive, HP1b binding inh inactive, G9a inh 40µM, JMJD2A Tudor inactive, PLK1 PBD block inactive and BAZ2B block inactive.
For Cc1cccc(C2c3[nH]c4ccccc4c3CCN2C(=O)c2ocnc2C)n1 (stereo not drawn) the results were ALOX12 inh inactive, HP1b binding inh inactive, G9a inh 31.6µM, JMJD2A Tudor inactive, PLK1 PBD block inactive and BAZ2B block 79.4µM.
Screening CC(C)[C@H]1C=C(C(=O)O)O[C@@H](OCc2ccc(CO)cc2)C1 returned ALOX12 inh inactive, HP1b binding inh inactive, G9a inh inconclusive, JMJD2A Tudor 89µM, PLK1 PBD block inactive and BAZ2B block inconclusive.
For CCOc1ccccc1C(=O)NCC(=O)N(C)Cc1cccnc1 the results were ALOX12 inh inactive, HP1b binding inh inactive, G9a inh 40µM, JMJD2A Tudor inactive, PLK1 PBD block inactive and BAZ2B block inactive.
Screening COc1ccc(C2(CNC(=O)c3ccc(OC)c([N+](=O)[O-])c3)CCOCC2)cc1OC returned ALOX12 inh inactive, HP1b binding inh inactive, G9a inh inactive, JMJD2A Tudor inactive, PLK1 PBD block inactive and BAZ2B block inactive.
Screening Cc1ccccc1N1C(S)=C(C#N)C(=O)NC1c1cccs1 (stereo not drawn) returned ALOX12 inh inconclusive, HP1b binding inh inactive, G9a inh 7.9µM, JMJD2A Tudor inactive, PLK1 PBD block inconclusive and BAZ2B block inconclusive.
`COc1ccc(C(=O)NC(c2ccccc2Cl)c2cc(Cl)c3cccnc3c2O)cc1` (stereo not drawn) gave ALOX12 inh inactive, HP1b binding inh inactive, G9a inh inactive, JMJD2A Tudor inconclusive and BAZ2B block inactive.
Screening CN(C)S(=O)(=O)c1cccc(NC(=O)CSc2nc3ccccc3n2-c2ccccc2)c1 returned ALOX12 inh inactive, HP1b binding inh inactive, G9a inh 79µM, JMJD2A Tudor inactive, PLK1 PBD block inactive and BAZ2B block inactive.
`O=[N+]([O-])c1cc(Br)c2nsnc2c1N1CCOCC1` gave ALOX12 inh inactive, HP1b binding inh 20µM, JMJD2A Tudor 40µM, PLK1 PBD block inactive and BAZ2B block 32µM.
Clc1cccc(NCc2nnc3n2CCCCC3)c1 was read as ALOX12 inh inactive, HP1b binding inh inactive, G9a inh inactive, JMJD2A Tudor inactive, PLK1 PBD block inactive and BAZ2B block inactive.
For C=CCn1c(-c2oc3nc(-c4ccccc4)cc(-c4ccccc4)c3c2N)n[nH]c1=S the results were ALOX12 inh inconclusive, HP1b binding inh inconclusive, G9a inh 32µM, JMJD2A Tudor inconclusive, PLK1 PBD block inactive and BAZ2B block inactive.
For CSc1nc2sccc2c(=O)[nH]1 the results were ALOX12 inh inactive, HP1b binding inh inactive, G9a inh inactive, JMJD2A Tudor inactive, PLK1 PBD block inactive and BAZ2B block inactive.
